Screening results: PubChem BioAssay, National Center for Advancing Translational Sciences (NCATS)
IL-1B inflam inh: qHTS for Inhibitors of Inflammasome Signaling: IL-1-beta AlphaLISA Primary Screen; activity change, % at 57.5 µM; 360,000 compounds, 4.7% hits; THP-1 LPS/ATP IL-1B secretion, AlphaLISA, 16 h; active compounds read low; in the data active = activity change below about -50%; inconclusive = mostly about -30% to -49%
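Secreted IL-1B measured by AlphaLISA bead assay after 16 h compound exposure of THP-1 cells; compounds (final up to 57.5 uM) added 1 h before LPS (250 ng/mL) and ATP (1.25 mM) stimulation; lower signal means less secretion.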
TDP1 inh: qHTS Assay for Inhibitors of Tyrosyl-DNA Phosphodiesterase (TDP1); Tyrosyl-DNA phosphodiesterase 1 (Homo sapiens), Q9NUW8; Potency, µM (titrated, usually from 130 µM), without a hit: top-dose activity change, negative = inhibition, most hits filed as inhibitors; AID 485290, 2010; 350,000 compounds, 0.28% hits; recombinant TDP1, AlphaScreen DNA substrate cleavage; note: potency is the fitted concentration of half-maximal effect; nearly all actives have a fitted effect of over 40% in size
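Steps: enzyme plus compound, 15 min RT; add biotin/phosphotyrosine-FITC oligonucleotide (15 nM final), react 5 min; add donor/acceptor beads (10 ug/ml final), 10 min; read AlphaScreen. Tdp1 at 1 nM final.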
CtBP-E1A blk: qHTS Assay for Inhibitors of the CtBP/E1A Interaction | CtBP / adenovirus E1A interaction (AlphaScreen) | AlphaScreen GST-E1A/His-CtBP binding, 1536-well; active compounds read low | activity change, % (test concentration not listed) | 340,000 compounds, 0.49% hits | AID 651724, 2012; in the data active = activity change below about -65%; inconclusive = mostly about -30% to -63%
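AlphaScreen with 125 nM GST-E1A and 125 nM His-CtBP (5X stocks) in Tris pH 8.0, 300 mM NaCl, BSA, Tween 20, TCEP. Compounds preincubated 2 h at 37 deg C, then glutathione donor/nickel acceptor beads added for 1 h at 37 deg C in dark.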
Six1-Eya2 inh: qHTS Assay for Inhibitors of the Six1/Eya2 Interaction; Homeobox protein SIX1 (Homo sapiens) + Protein phosphatase EYA2 (Homo sapiens), …; AlphaScreen GST-Six1/His-Eya2 binding, biochemical; active compounds read low; activity change, % (concentration not given with the values); 360,000 compounds, 0.56% hits; AID 651725, 2012; in the data active = activity change below about -65%; inconclusive = mostly about -30% to -63%
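Six1/Eya2 binding was read as AlphaScreen signal after compounds were pinned into GST-Six1 plus His-tagged Eya2 (5X stock 250/500 nM) in pH 8.0 Tris/NaCl/TCEP buffer, beads added, then incubated 1 h, 37 C, dark.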
TDP1 cell noCPT: qHTS for Inhibitors of human tyrosyl-DNA phosphodiesterase 1 (TDP1): qHTS in cells in absence of CPT; DT40 Tdp1-/- hTDP1 cells, no CPT, ATP luminescence, 48 h; Potency, µM (series often up to 46.2 µM), inactives show at the highest dose activity change, negative = growth inhibition, actives largely listed as inhibitors; 420,000 compounds, 15% hits; AID 686978, 2013; note: potency is the fitted concentration of half-maximal effect; nearly all actives have a fitted effect of over 55% in size
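DT40 Tdp1-/-;hTDP1 cells, no CPT (DMSO vehicle only), 400 cells/well; compounds pin-transferred; ≥48 hr, 37 °C; CellTiter-Glo 30 min RT dark, luminescence read.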
TDP1 cell CPT: qHTS for Inhibitors of human tyrosyl-DNA phosphodiesterase 1 (TDP1): qHTS in cells in presence of CPT | chicken DT40 Tdp1-/-;hTDP1 cells + 20 nM CPT, ATP luminescence, 48 h | Potency, µM (top dose mostly 46.2 µM), inactives show at the highest dose activity change, negative = growth inhibition, hits mostly inhibitors | 420,000 compounds, 12% hits | AID 686979, 2013; note: potency is the fitted concentration of half-maximal effect; nearly all actives have a fitted effect of over 55% in size
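Cell growth measured by CellTiter-Glo luminescence after a minimum 48 h, 37 C compound exposure with 20 nM CPT in Tdp1-knockout DT40 cells stably expressing hTDP1, seeded 400/well; qHTS titration format.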
* hit, by the source's call; ? = inconclusive; · = no result shown; ! = not active in a repeat; [ ] = dose if it differs, or a comment. Only some compounds are listed: those with a hit (about 18% of all), similar ones and a draw of the others. Unless noted, calls come from the whole dose curve; as a rule, active = well fitted curve in the direction sought with a large enough effect; inconclusive = small, poorly fitted or top-dose-only effect, or another doubt; inactive = no such curve, though single readings can be large; an effect the other way counts as inactive or inconclusive. % is set by controls: 0 for no effect and ±100 for the full control effect.

SMILES	IL-1B inflam inh	TDP1 inh	CtBP-E1A blk	Six1-Eya2 inh	TDP1 cell noCPT	TDP1 cell CPT
COc1ccc(N2CCN(c3cc(C)c4ccc(C)cc4n3)CC2)cc1	-12	5%	-2	?	?	?
COc1ccc(CCNc2ncnc3sc(C(=O)N4CCCCC4)c(C)c23)cc1OC	·	·	·	·	18µM*	0%[9.04 µM]
O=S(=O)(Cc1ccccc1)NCC1CCCN(Cc2cccc3nonc23)C1 (stereo unspecified)	-4	5%	-6	-3	-12%	13%
CCN(CC)S(=O)(=O)c1cc(NC(=O)c2ccc(Br)s2)ccc1C	0	3%	-11	-16	16µM*	?
COc1ccc(CN2C(=O)c3oc4ccc(F)cc4c(=O)c3C2c2ccc(O)cc2)cc1 (stereo unspecified)	·	0%	·	·	8%	-8%
Cc1ccc(C2=Nc3cccnc3C(c3ccccc3)=NN2)cc1	-14	5%	-8	-7	-25%	-14%
Cc1c(C(=O)O)sc(S(=O)(=O)N2CCN(C(=O)Cc3ccc(Cl)cc3)CC2)c1C(=O)O	8	·	1	-3	-6%	0%
Cc1ccc(OCCn2nnc3ccccc32)cc1C	?	·	14	7	?	?
COC(=O)c1c(-n2c(C)cc(C=O)c2C)sc2c1CCCC2	-63*	6%	4	-2	22µM*	?
Cc1ccc(Cc2nc3ccccc3nc2SCC(=O)N2CCCCC2C)cc1 (stereo unspecified)	·	-3%	·	·	23µM*	15µM*
O=C(O)CCC(=O)NCCn1c(-c2ccccc2)csc1=Nc1ccccc1	0	0%	2	1	-2%	-9%
CCn1c(/C=C/c2ccc(O)c(O)c2)nc2ccccc2c1=O	-19	-4%	·	-30	6.5µM*	?
CCCC1CCC(=NNC(=O)CNc2ccc(OC)cc2)CC1 (stereo unspecified)	0	11%	-24	-4	?	-10%
c1coc(CNc2c3c(nc4ncnn24)CCC3)c1	12	5%	3	-1	-29%	?
COCCNC(=S)Nc1ccccn1	-8	-5%	2	4	15%	6%
CCn1c(/C=C/c2ccc(O)cc2)nc2ccccc2c1=O	-96*	5%	-16	-5	26µM*	?
CN(C)[C@@H](CO)c1nnc([C@H](CC(=O)O)NC(=O)C2CCNCC2)o1	2	6%	-1	-4	-1%	4.6µM*
Cc1ccc(C(=O)N/C(=C\c2sccc2C)C(=O)NCc2ccco2)cc1	-4	-2%	-12	2	-19%	19%
COc1ccc2[nH]c3nc(SCc4nnc(-c5ccc(C)cc5)o4)nnc3c2c1	21	2%	-6	-11	16µM*	26µM*
Cc1ccc(CN2CCSc3ccc(C(=O)NCCc4ccccc4)cc32)cc1	·	4%	·	·	23µM*	23µM*
CC(C)c1cccc(-c2csc(C(C)(O)c3ccncc3)n2)c1 (stereo unspecified)	10	·	5	3	13µM*	12µM*
COc1cccc(CNC(=O)c2cc3c(=O)oc4ccc(C)cc4c3s2)c1	·	6%	·	·	21µM*	?
CC(C)NC(=O)N1Cc2cc(C(=O)NC3CCCC3)nc(-c3cccc(-c4cccnc4)c3)c2[C@@H]1CCO	-13	·	-4	-4	13µM*	?
COc1ccc(N2CCN(C(=O)CNS(=O)(=O)c3ccc(Br)s3)CC2)cc1	-5	-1%	-5	-15	?	?
c1ccc2c(COn3nnc4ccccc43)cccc2c1	3	-8%	25	7	?	?
SMILES	IL-1B inflam inh	TDP1 inh	CtBP-E1A blk	Six1-Eya2 inh	TDP1 cell noCPT	TDP1 cell CPT
CCCS(=O)(=O)Nc1cccc(-c2cn3ccc(C)cc3n2)c1	·	2%	·	·	16µM*	23µM*
Oc1ccc(NCc2ccc(OCc3ccccc3)cc2)cc1	60	8%	?	-21	12µM*	6.5µM*
CCOC(=O)c1cc(-c2ccccc2)n(-c2cccc(C(=O)NC(C)(C)C)c2)c1C	·	5%	·	·	?	?
COc1ccc(C(=O)N/N=C(\C)c2ccc3c(c2)C2C=CCC2C(c2ccccc2)N3)cc1 (stereo unspecified)	-5	-5%	-28	-10	15µM*	?
Cc1cc(=O)n2c(C(=O)Nc3ccc(F)c(Cl)c3)c(C(=O)Nc3cccc(C)c3C)sc2n1	·	7%	·	·	?	?
Fc1ccc(-c2cc(-c3nc(-c4ccc(Cl)cc4)no3)[nH]n2)cc1	·	-3%	·	·	?	?
CCOC(=O)CN(C(=O)COc1nc(-c2ccccc2)cc(C)c1C#N)c1cccc(OC)c1	3	·	·	7	?	?
CCc1cc(=O)oc2c(C)c(O[C@@H]3O[C@H](CO)[C@@H](O)[C@H](O)[C@H]3O)ccc12	10	·	11	0	10µM*	3%
COCCCNC(=O)CN1C(=O)/C(=C/c2ccccc2)Sc2ccccc21	-15	6%	·	6	15µM*	?
Cc1cccc(N(C(=O)c2snc(C(N)=O)c2N)C(C(=O)NCC2CCCO2)c2c[nH]c3ccccc23)c1 (stereo unspecified)	?	·	-8	1	?	?
COc1ccc(NC(=O)CNC(=O)c2nn(-c3ccc(OC)c(Cl)c3)c(=O)c3ccccc23)c(OC)c1	-4	·	8	10	16µM*	?
CSC1=N/C(=C/c2ccc(-n3cncn3)cc2)C(=O)N1	-9	·	2	-5	-10%	7%
CC(C)OC(=O)CSc1nnc(C2CCCCC2)n1N	0	5%	·	-3	-3%	-2%
CCc1cccc2c(C(=O)C(NC(C)CC)c3ccccc3)c[nH]c12 (stereo unspecified)	-18	1%	-2	3	23µM*	?
CCOC(=O)c1[nH]c2ccc(OCC)cc2c1NC(=O)CN1CCCC(C)C1 (stereo unspecified)	-17	6%	3	-1	?	?
CCOc1ccc2nc3cc(N)ccc3c(N)c2c1	·	6%	·	·	18µM*	?
OCc1ccc(-c2nn(Cc3ccccc3)c3ccccc23)o1	-11	12%[56.1 µM]	-9	-9	18µM*!	11µM*!
